The list is a sample of the results.
aSyn 5UTR act – Activators via SNCA 5'UTR binding, MLPCN; AID 1814, 2009; 7.1% of 300,000 active; alpha-synuclein 5'UTR reporter, activators screen; activity score, % (tested at 7.5 µM), hits read low; in the data active = activity score below about -60%
The depositor's hits bear a star.

How did Cc1ccc(-c2nc(NCc3ccco3)n(C(=O)c3ccco3)n2)cc1 do in these assays?
aSyn 5UTR act: -143*

How did O=C(N/N=C/c1ccnc2ccccc12)c1ccccc1O do in these assays?
aSyn 5UTR act: -62*

How did CCc1ccc(NC(=O)C(=S)NC2CCCCC2)cc1 do in these assays?
aSyn 5UTR act: -177*

What do the screens show for `Cc1cc(N/C=C/C(=O)c2cccs2)ccc1F`?
aSyn 5UTR act: -250*

What do the screens show for `COc1ccc(CNC(=O)CSc2nnc(NC(=O)c3ccccc3F)s2)cc1`?
aSyn 5UTR act: -69*

What do the screens show for `O=C(/C=C/c1ccco1)Nc1nc(-c2ccccn2)cs1`?
aSyn 5UTR act: -79*

How did Nc1nc(-c2ccccc2)nc2sc3c(c12)CCCC3 do in these assays?
aSyn 5UTR act: -139*

Results for Cc1cccc(Nc2nnc(SCC(=O)Nc3cccc(S(=O)(=O)N4CCCCC4)c3)s2)c1 ?
aSyn 5UTR act: -152*

What do the screens show for `CC(C)c1cc(C(=O)Nc2ccc3c(c2)OCO3)no1`?
aSyn 5UTR act: -173*

How did COc1ccc(-c2cc(C(=O)NCC3CCCO3)c3cc(C)ccc3n2)cc1 (stereo not drawn) do in these assays?
aSyn 5UTR act: -67*

What do the screens show for `O=C(Nc1ccccc1)C1=C[C@@H](c2ccc3c(c2)OCO3)C[C@@H](OCCCCO)O1`?
aSyn 5UTR act: -112*

What do the screens show for `O=C(Nn1c(SCc2cccc([N+](=O)[O-])c2)nc2ccccc2c1=O)c1ccccc1`?
aSyn 5UTR act: -145*

What do the screens show for `Clc1ccccc1-c1nnc(-c2cccnc2)o1`?
aSyn 5UTR act: -139*

Results for C/C(=N\NC(=O)c1ccccc1F)c1cccc(NC(=O)c2ccc(C)cc2)c1 ?
aSyn 5UTR act: -74*

How did Cn1c(-c2ccccc2)cnc1N do in these assays?
aSyn 5UTR act: -122*

How did CCn1c(C)nc2cc(C(=O)OC(C(F)(F)C(F)F)C(F)(F)C(F)F)ccc21 do in these assays?
aSyn 5UTR act: -73*

How did C=CCNC(=S)Nc1ccc(N(C)C)cc1 do in these assays?
aSyn 5UTR act: -70*

Results for Cc1cc(N2CCOCC2)ccc1/C=C1\SC(=O)N(C(C)C)C1=O ?
aSyn 5UTR act: -115*

Results for CCNc1nc(-c2ccc(Cl)cc2)cs1 ?
aSyn 5UTR act: -169*

What do the screens show for `CC(=O)c1cccc(NC(=S)NC(=O)c2ccc(C)cc2)c1`?
aSyn 5UTR act: -83*

How did COc1cccc(-c2nnc(NC(=O)c3cccs3)s2)c1 do in these assays?
aSyn 5UTR act: -119*

How did Cc1c(Cl)c(C(=O)NNC(=S)Nc2ccccc2)nn1C do in these assays?
aSyn 5UTR act: -102*

Results for CCN(CC)C(=S)SCC(=O)c1ccccc1 ?
aSyn 5UTR act: -165*

Results for Cc1cc(N2CCOCC2)nc2ccc(NC(=S)NC(C)C)cc12 ?
aSyn 5UTR act: -93*

How did O=C(CCN1C(=O)/C(=C/C=C/c2ccccc2)SC1=S)Nc1nc2ccccc2s1 do in these assays?
aSyn 5UTR act: -62*

What do the screens show for `Cc1cc(N)n(-c2nc3ccccc3s2)n1`?
aSyn 5UTR act: -157*

What do the screens show for `Cc1nnc(SCC(=O)NC(=O)Nc2ccc3c(c2)OCCO3)n1N`?
aSyn 5UTR act: -114*

What do the screens show for `CC(C)(C)C(=O)NC(=S)Nc1cccc(C(=O)O)c1`?
aSyn 5UTR act: -161*

What do the screens show for `O=C(Nc1ccc(F)cc1)Nc1csc2ccccc12`?
aSyn 5UTR act: -87*

Results for N=C(N)c1ccc(OCCCCCOc2ccc(C(=N)N)cc2)cc1 ?
aSyn 5UTR act: 67

Results for CCN(CC)c1ccc(/C=N/n2c(-c3ccccc3Br)n[nH]c2=S)cc1 ?
aSyn 5UTR act: 78

How did Cc1ccc(-c2cc(C(=O)NCCCN3CCCC3)c3ccccc3n2)cc1C do in these assays?
aSyn 5UTR act: -63*

What do the screens show for `O=C(c1ccco1)N1CCCN(Cc2cn[nH]c2-c2ccc(-c3ccccc3)cc2)CC1`?
aSyn 5UTR act: -95*

How did O=C(CSc1ncn[nH]1)Nc1nnc(-c2ccccc2)s1 do in these assays?
aSyn 5UTR act: -74*

What do the screens show for `COc1nccnc1NS(=O)(=O)c1ccc(NCc2cc(Br)ccc2O)cc1`?
aSyn 5UTR act: -83*

How did COc1ccc(Cc2nc3ccc(C(=O)NCc4cc(C)no4)cc3o2)cc1 do in these assays?
aSyn 5UTR act: -104*

Results for O=C(OCc1nnc(-c2ccccc2)o1)c1ccc2c(c1)OCCO2 ?
aSyn 5UTR act: -62*

What do the screens show for `O=C(CCc1nc2ccccc2s1)c1ccccc1`?
aSyn 5UTR act: -85*

Results for Cc1nc2ccccn2c1C(=O)Nc1ccc(Cl)cc1 ?
aSyn 5UTR act: -160*

Results for COc1cccc(NC(=O)c2nnn(Cc3ccc(Br)cc3F)c2N)c1 ?
aSyn 5UTR act: -80*

How did O=C(Nc1nnc(-c2ccco2)s1)C1CC1 do in these assays?
aSyn 5UTR act: -76*

How did CCc1ccc(C(=O)NC2CCCCC2)s1 do in these assays?
aSyn 5UTR act: -82*

How did O=c1cc(CNc2cc(C(F)(F)F)cc(C(F)(F)F)c2)nc2sccn12 do in these assays?
aSyn 5UTR act: 65

What do the screens show for `CCOC(=O)c1sc(NC(=O)Nc2ccccc2F)nc1C`?
aSyn 5UTR act: 70

Results for CN(C)C(CNC(=O)c1ccc2ccccc2c1)c1ccco1 (stereo not drawn) ?
aSyn 5UTR act: -62*

What do the screens show for `COc1cccc(-c2nc3n(n2)C(c2ccc4c(c2)OCO4)C(C(N)=O)=C(C)N3)c1` (stereo not drawn)?
aSyn 5UTR act: -111*

What do the screens show for `OCC1CCCN(C(=S)NCCc2ccccc2)C1` (stereo not drawn)?
aSyn 5UTR act: -106*
